These results are taken from PubChem BioAssay (NCI).

What all share (assay): NCI-60 one-dose screen, 48 h (100 = growth as untreated, 0 = no growth, -100 = all killed)
One experiment concerns HCT-15 colon. The conditions noted are these: 10 µM unless noted.
For the next experiment, the system named is HT29 colon. The note with it: 10 µM unless noted.
The subject of the next experiment is SNB-19 CNS. The conditions noted are these: 10 µM unless noted.
The next experiment concerns U251 CNS. The conditions noted are these: 10 µM unless noted.
The subject of the next experiment is PC-3 prostate. The note with it: 10 µM unless noted.
A further experiment deals with SK-MEL-5 melanoma. The note with it: 10 µM unless noted.
The next experiment concerns UACC-62 melanoma. The note with it: 10 µM unless noted.
The next experiment concerns LOX IMVI melanoma. The conditions noted are these: 10 µM unless noted.
In another experiment the test system is SK-MEL-28 melanoma. The note with it: 10 µM unless noted.
Another experiment has as its system SK-MEL-2 melanoma. The note with it: 10 µM unless noted.
In a further experiment the test system is EKVX NSCLC. The conditions noted are these: 10 µM unless noted.
The next experiment has as its system SN12C renal. The conditions noted are these: 10 µM unless noted.
The subject of another experiment is UO-31 renal. The conditions noted are these: 10 µM unless noted.
A further experiment deals with TK-10 renal. The note with it: 10 µM unless noted.
In the next experiment the test system is ACHN renal. The note with it: 10 µM unless noted.
The next experiment deals with CAKI-1 renal. The note with it: 10 µM.
A further experiment has as its system A498 renal. The conditions noted are these: 10 µM unless noted.
In a further experiment the test system is CCRF-CEM leukemia. The conditions noted are these: 10 µM unless noted.
In another experiment the test system is MOLT-4 leukemia. The conditions noted are these: 10 µM unless noted.
Another experiment concerns SNB-75 CNS. The conditions noted are these: 10 µM unless noted.

About 83,000 compounds went through this panel and 20% of them were active in at least one assay; those are over-represented in the sample as a whole.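 Step 1: grow cells in 96-well plates. Step 2: add test compound at a single concentration. Step 3: incubate 48 h. Step 4: record percent growth.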 A number with no mark means an inactive call. Activity calls are given as the source filed them. How the source made its calls: active means growth percent below 10; inactive means the rest.

Consider `C#C[C@]1(O)CC[C@H]2[C@@H]3CC=C4c5sc(-c6ccc(OC)cc6)nc5CC[C@]4(C)[C@H]3CC[C@@]21C`, for which the growth in the experiment on HCT-15 colon was 46.9%; in the experiment with HT29 colon, 46.6%; in the experiment with SNB-19 CNS it was 63.6%; in the experiment on U251 CNS, 42.7%; with PC-3 prostate it was 28.2%; in the experiment with SK-MEL-5 melanoma, 85.1%. Also, the growth is 33.2% in the experiment on UACC-62 melanoma; 45% with LOX IMVI melanoma; 4.22% (active) in the experiment with SK-MEL-28 melanoma; 53.8% in the experiment with SK-MEL-2 melanoma; 76.8% in the experiment on EKVX NSCLC; 84.2% in the experiment with SN12C renal. Besides, the growth is 18.9% in the experiment on UO-31 renal; 78% in the experiment on TK-10 renal; 59.8% in the experiment on ACHN renal; 64.4% in the experiment with CAKI-1 renal; 56% in the experiment with A498 renal; 26.8% with CCRF-CEM leukemia. For the same molecule, the growth with MOLT-4 leukemia was 7.24% (active).

Take `NNC(=O)c1sc2nc(-c3cnccn3)cc(-c3cccs3)c2c1N`: the growth in the experiment on HCT-15 colon is 89.9%; with HT29 colon, 106%; in the experiment on SNB-19 CNS it was 88.2%; with U251 CNS, 90%; in the experiment on PC-3 prostate, 90.1%; with SK-MEL-5 melanoma, 97.2%. For the same molecule, the growth is 93.7% in the experiment with UACC-62 melanoma; 83.2% with LOX IMVI melanoma; 101% in the experiment with SK-MEL-28 melanoma; 102% in the experiment with SK-MEL-2 melanoma; 86.8% in the experiment on EKVX NSCLC; 95.5% in the experiment with SN12C renal. The growth was 75.9% in the experiment with UO-31 renal; 118% in the experiment on TK-10 renal; 95.4% with ACHN renal; 87.6% in the experiment on CAKI-1 renal; 79.5% with A498 renal; 62.7% with CCRF-CEM leukemia. In addition, the growth with MOLT-4 leukemia was 77%.

Consider `O=C(/C=C/c1cn(-c2ccccc2)nc1-c1ccc(Cl)cc1)c1cc2ccccc2oc1=O`, for which the growth in the experiment with HCT-15 colon was 58.9%; in the experiment on HT29 colon, 62.1%; in the experiment on SNB-19 CNS, 54.3%; with U251 CNS, 35.1%; in the experiment with PC-3 prostate it was 53.3%; in the experiment on SK-MEL-5 melanoma, 72%. Besides, the growth is 52.7% with UACC-62 melanoma; 37.3% with LOX IMVI melanoma; 93% in the experiment on SK-MEL-28 melanoma; 88% in the experiment with SK-MEL-2 melanoma; 79.8% in the experiment on EKVX NSCLC; 31% with SN12C renal. For the same molecule, the growth was 39.8% in the experiment with UO-31 renal; 113% in the experiment on TK-10 renal; 59.9% in the experiment on ACHN renal; 29.2% in the experiment on CAKI-1 renal; 111% in the experiment with A498 renal; 50.7% with CCRF-CEM leukemia. The growth in the experiment with MOLT-4 leukemia is 55.3%.

As for `O=C(COc1ccc(/C=C2\SC(=O)NC2=O)cc1)Nc1ccc(C(=O)/C=C/c2cc3ccccc3nc2Cl)cc1`, the growth in the experiment with HCT-15 colon is 76.8%; with HT29 colon it was 4.19% (active); in the experiment on SNB-19 CNS, 82%; with U251 CNS, 69%; in the experiment on PC-3 prostate, 65.6%; with SK-MEL-5 melanoma, 33.5%. Besides, the growth in the experiment on UACC-62 melanoma is 70.6%; in the experiment on LOX IMVI melanoma, 47.8%; with SK-MEL-28 melanoma, 99.2%; in the experiment on SK-MEL-2 melanoma, 91%; in the experiment with EKVX NSCLC, 73.1%; in the experiment on SN12C renal, 87.5%. Moreover, the growth in the experiment with UO-31 renal was 57.6%; in the experiment with TK-10 renal, 89.8%; in the experiment on ACHN renal it was 85.1%; in the experiment on CAKI-1 renal it was 59.2%; in the experiment with A498 renal, 80.7%; with CCRF-CEM leukemia it was 35.4%. In the experiment with MOLT-4 leukemia, the growth is 42.8%.

`CCCC(=O)NC(c1cccnc1)c1cc(C(C)=O)c2cccnc2c1O` (stereo unspecified): the growth with HCT-15 colon is 19.6%; in the experiment with HT29 colon, 26.9%; in the experiment on SNB-19 CNS it was 29.5%; in the experiment with U251 CNS, 23.3%; with PC-3 prostate it was 39.2%; with SK-MEL-5 melanoma, 0.739% (active). Further, the growth in the experiment with UACC-62 melanoma was 1.58% (active); with LOX IMVI melanoma it was 27%; with SK-MEL-28 melanoma, 34.1%; with SK-MEL-2 melanoma, 62.8%; in the experiment with EKVX NSCLC, 22.3%; in the experiment with SN12C renal it was 43.9%. The growth in the experiment with UO-31 renal is 13.6%; in the experiment on TK-10 renal, 39.1%; in the experiment on ACHN renal, 14.5%; with CAKI-1 renal it was 20.5%; in the experiment with A498 renal, 56.6%; in the experiment with CCRF-CEM leukemia, 20.8%. In addition, the growth in the experiment on MOLT-4 leukemia is 25.1%.

On to `NC(=S)N/N=C(/C=C/c1cn(-c2ccccc2)nc1-c1ccc(Cl)cc1)c1cc2ccccc2oc1=O`, for which the growth in the experiment with HCT-15 colon is 19.9%; with HT29 colon, 36.1%; in the experiment on SNB-19 CNS, 47.6%; in the experiment on U251 CNS, 35.4%; in the experiment on PC-3 prostate it was 28%; in the experiment with SK-MEL-5 melanoma, 30.4%. Moreover, the growth in the experiment with UACC-62 melanoma is 49.6%; in the experiment on LOX IMVI melanoma, 36%; in the experiment on SK-MEL-28 melanoma it was 73%; in the experiment with SK-MEL-2 melanoma it was 82.5%; in the experiment with EKVX NSCLC, 35%; in the experiment with SN12C renal, 44.3%. Moreover, the growth in the experiment with UO-31 renal was 28.5%; in the experiment with TK-10 renal, 89.9%; in the experiment with ACHN renal, 43.7%; in the experiment with CAKI-1 renal it was 45.9%; in the experiment with A498 renal it was 69.3%; in the experiment with CCRF-CEM leukemia it was 8.22% (active). Further, the growth with MOLT-4 leukemia is 23.7%.

Take `Cc1ccc(-c2csc(N/N=C/c3nc4ccccc4n3C3CC3)n2)cc1`: the growth was 80.6% with HCT-15 colon; 92.2% in the experiment on HT29 colon; 22% with SNB-75 CNS; 81.2% in the experiment on SNB-19 CNS; 43.8% in the experiment on U251 CNS; 5.51% (active) in the experiment with SK-MEL-5 melanoma. In addition, the growth was 95.1% in the experiment with UACC-62 melanoma; 103% in the experiment on SK-MEL-28 melanoma; 74.7% in the experiment with SK-MEL-2 melanoma; 97.5% in the experiment with EKVX NSCLC; 82.8% in the experiment on SN12C renal; 16.1% in the experiment with UO-31 renal. The growth in the experiment on TK-10 renal is 141%; with ACHN renal, 1.34% (active); in the experiment on CAKI-1 renal it was 77.9%; in the experiment on A498 renal, 78.3%; in the experiment on CCRF-CEM leukemia, -20.9% (active); with MOLT-4 leukemia, 37.3%.

Turning to `CC(C)N=C(N/C(N)=N/c1nc2ccccc2s1)NC(C)C`, the growth was 62.5% in the experiment with HCT-15 colon; 31.7% in the experiment with HT29 colon; 48.2% in the experiment with SNB-19 CNS; 57.6% with U251 CNS; 64% in the experiment on PC-3 prostate; 62.5% in the experiment with SK-MEL-5 melanoma. The growth was 61.4% with UACC-62 melanoma; 1.73% (active) in the experiment on LOX IMVI melanoma; 74.6% in the experiment with SK-MEL-28 melanoma; 107% with SK-MEL-2 melanoma; 67.6% in the experiment on EKVX NSCLC; 45.6% in the experiment with SN12C renal. In addition, the growth in the experiment with UO-31 renal was 46.4%; in the experiment on TK-10 renal, 80.6%; with ACHN renal, 55.4%; in the experiment on CAKI-1 renal, 45.2%; with A498 renal, 72.8%; in the experiment with CCRF-CEM leukemia, 52.9%. Further, the growth in the experiment with MOLT-4 leukemia was 55.2%.
